From PubChem
This is one part of a sample in which hits are shown more often than they occur.
HttQ103 aggreg – qHTS Multiplex Assay to Identify Dual Action Probes in a Cell Model of Huntington: Aggregate Formation (GFP). hit rate 1.1% among 220,000. Potency, µM (highest dose often 46.1 µM), for inactives: at the top dose activity change, negative = inhibition, actives largely listed as inhibitors. PC12 HttQ103-GFP aggregates, Acumen cytometry, 40 h; note: % is set by controls: 0 for no effect and ±100 for the full control effect; nearly all actives have a fitted effect of over 60% in size
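Read-out: GFP aggregate count by laser scanning cytometer (488 nm excitation, 500-530 nm emission, 1–25 µm objects >6 SD above background). Cells: PC12, inducible HTTex1-Q103-GFP, 100 nM tebufenozide; compounds titrated.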
Apoferritin bind – qHTS Assay for Identification of Novel General Anesthetics; Ferritin light chain (Equus caballus), P02791; apoferritin/1-aminoanthracene competitive binding, fluorescence; Potency, µM (top dose mostly 77.5 µM), for inactives: at the top dose activity change, negative = displacement, actives largely listed as inhibitors; hit rate 0.074% among 350,000; AID 485281, 2010; note: % is set by controls: 0 for no effect and ±100 for the full control effect; nearly all actives have a fitted effect of over 20% in size
Target sequence (P02791 2-175 limits assumed): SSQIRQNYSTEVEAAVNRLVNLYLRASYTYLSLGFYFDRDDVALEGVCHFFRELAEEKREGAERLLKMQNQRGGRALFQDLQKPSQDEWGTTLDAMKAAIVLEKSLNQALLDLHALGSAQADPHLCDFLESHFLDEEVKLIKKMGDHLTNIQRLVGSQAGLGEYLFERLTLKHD
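Horse-spleen apoferritin (10 uM) was mixed with 50% saturated 1-aminoanthracene in PBS, exposed to compounds for 10 min at room temperature, and read for fluorescence (ex 380 nm, em 535 nm). Competitive displacement was fitted with a four-parameter Hill equation.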
HTT ATP protect – qHTS Multiplex Assay to Identify Dual Action Probes in a Cell Model of Huntington: Cytoprotection (ATP) | hit rate 0.14% among 230,000 | AID 1471, 2008 | PC12 HTT-Q103 induced, cytoprotection, ATP luminescence, 40 h | Potency, µM (highest dose often 56.4 µM), inactives show cytoprotection (ATP increase), usual class: activators; note: % of control where 0% means no effect; nearly all actives have a fitted effect of over 45% in size
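Huntington model: PC12 line, ecdysone-inducible HTTQ103 exon1–GFP, tebufenozide 100 nM. Test articles in a dose series. Endpoint luminescence from cellular ATP.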
TSG101-PTAP inh – qHTS Assay for Iinhibitors of HIV-1 Budding by Blocking the Interaction of PTAP/TSG101; Tumor susceptibility gene 101 protein (Homo sapiens), Q99816; Fluorescence polarization, FITC-PTAP peptide / Tsg101 binding; Potency, µM (titrated, usually from 115 µM), for inactives: at the top dose activity change, negative = inhibition, usual class: inhibitors; 340,000 tested, under 10 active; active = well fitted inhibition curve with a large enough effect in the main read-out, with a control signal flat, not every such curve was filed as active; inconclusive = small, poorly fitted or top-dose-only effect, or effect the other way, or a change in a side signal; inactive = no such curve, though single readings can be large or run the other way; note: % of control where 0% means no effect
Target sequence (Q99816 whole entry, looked up): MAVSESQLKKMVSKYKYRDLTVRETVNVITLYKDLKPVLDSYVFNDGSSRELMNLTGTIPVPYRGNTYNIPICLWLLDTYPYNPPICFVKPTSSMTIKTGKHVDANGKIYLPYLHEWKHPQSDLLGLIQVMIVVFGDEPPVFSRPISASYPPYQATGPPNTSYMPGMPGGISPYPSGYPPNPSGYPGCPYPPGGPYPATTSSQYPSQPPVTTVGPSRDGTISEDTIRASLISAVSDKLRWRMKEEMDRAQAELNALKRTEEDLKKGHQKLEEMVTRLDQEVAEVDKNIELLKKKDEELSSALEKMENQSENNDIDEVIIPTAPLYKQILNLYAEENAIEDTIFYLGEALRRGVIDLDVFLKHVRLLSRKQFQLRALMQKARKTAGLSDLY
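Fluorescence polarization binding of Tsg101 binding domain (10 uM final) to FITC-labeled PTAP peptide (50 nM final) in HEPES pH 7.5 buffer with NaCl, Tween 20, EDTA, TCEP. Compounds added before peptide; binding 20 min at RT.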
PINK1 expr mod – A Quantitative High throughput Screen to Identify Chemical Modulators of PINK1 Expression. PINK1 immunofluorescence, high-content cytometry, 24 h. Potency, µM (doses to about 76.6 µM), for inactives: at the top dose activation (PINK1 increase), most hits filed as activators. hit rate 0.2% among 410,000; active = well fitted activation curve with a large enough effect; inconclusive = small, poorly fitted or top-dose-only effect; cell line not stated here; note: % of control where 0% means no effect; nearly all actives have a fitted effect of over 65% in size
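Readout is PINK1 immunofluorescence, quantified alongside mitochondrial, cell and nuclear markers by laser-scanning microplate cytometry. Cells from a stable line were exposed to compound titrations (5 concentrations) for 24 hours, with CCCP controls.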
Epigenetic reg – Quantitative High-Throughput Screen for Regulators of Epigenetic Control; murine LDR cells, GFP reporter derepression, 30 h; hit rate 0.2% among 280,000; Potency, µM (doses to about 53.9 µM), for the others: at the highest dose GFP activation, most hits filed as activators; note: % of control where 0% means no effect; nearly all actives have a fitted effect of over 60% in size
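In this reporter-derepression format, murine cells bearing a silenced integrated CMV-GFP locus incubate with test compound (30 h, 37 C), then are washed and imaged; fluorescent objects of 20–120 um count as induced cells.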
* = called active by the depositor; ? = inconclusive; . = no result shown; [ ] = another dose, or the depositor's remark. Unless noted, calls come from the whole dose curve; as a rule, active = well fitted curve in the direction sought with a large enough effect; inconclusive = small, poorly fitted or top-dose-only effect, or another doubt; inactive = no such curve, though single readings can be large; an effect the other way counts as inactive or inconclusive. Potency is the fitted concentration of half-maximal effect.

SMILES | HttQ103 aggreg | Apoferritin bind | HTT ATP protect | TSG101-PTAP inh | PINK1 expr mod | Epigenetic reg
O=c1c2c(nc3c(-c4ccc(Cl)cc4)c[nH]n13)CCCC2 | 7.1µM* | -1% | -58% | -1% | ? | -2%
CCN(CC)S(=O)(=O)c1cccc(NC(=O)C2SC(=Nc3ccc(C)cc3C)C(C(=O)NCC3CCCO3)=C2N)c1 (centres undefined) | 8% | -13% | -3% | -6% | 25µM* | -4%
COC(=O)[C@@]1(Cc2ccccc2-c2ccco2)C=C[C@H](C)[C@@H](c2ccccc2)N1C(=O)C(F)(F)F | . | . | 10µM* | . | . | 1%
Cc1cc(O)ccc1N/C=C1\CCCC1=O | ? | -6% | 2%[10 µM] | 0% | 1% | 5%
CCOC(=O)c1c(C)[nH]c(C)c1C(=O)CSc1nc2ccccc2c(=O)n1-c1ccc(Cl)cc1 | 20µM* | -15% | . | 3% | -1% | 0%
O=C(CSc1nc2ccsc2c(=O)n1Cc1ccccc1)NCC1CCCO1 (centres undefined) | -14% | -9% | -24% | -1% | 3% | 1%
COc1ccc2[nH]c3c(NCCC4=CCCCC4)ncnc3c2c1 | 13µM* | -5% | -156% | 2% | -2% | -2%
CN(Cc1cccs1)c1ncnc2sccc12 | 3.2µM* | -6% | 1%[10 µM] | -2% | 0% | 0%
COC(=O)[C@@]1(Cc2ccc(F)cc2)[C@@H]2C(=CC(=O)[C@H]2CC(=O)C(=O)N(C)C)CN1C(=O)c1ccccc1 | . | -10% | 4µM* | . | . | 2%
O=C(NC1CCCCCCC1)c1cc(COc2ccc3ncccc3c2)on1 | 3.2µM* | ? | -55% | 0% | ? | 0%
CCCN1C(=O)/C(=C/C=C2\N(CC)c3ccccc3C2(C)C)SC1=S | 2% | -17% | 9% | ? | 12% | 3.2µM*
COc1ccc(Br)cc1C(C[N+](=O)[O-])c1c(N)n(C)c(=O)n(C)c1=O (centres undefined) | 4µM* | 3% | -79%[10 µM] | -7% | -2% | ?
COC(=O)[C@@H]1CCCN1C(=O)c1c(OC)cc(=O)n2c1CCN(Cc1ccc3cccnc3c1)CC2 | . | . | . | . | 2% | .
CCOC(=O)c1c(C)oc2ccc(OC(=O)COc3c(F)c(F)c(F)c(F)c3F)cc12 | 13µM* | 9% | . | -4% | -1% | 1%
O=C1C(Cl)=C(NCCc2ccccc2)C(=O)c2ccccc21 | . | . | . | 0% | 1% | .
NC(=O)c1ccc(NC(=O)COC(=O)CC2CC3CCC2C3)cc1 (centres undefined) | . | . | . | -7% | -1% | .
CCc1cc(=S)n2c([nH]c3ccccc32)c1C#N | -7% | -17% | 20% | -8% | 16µM* | 0%
Cn1c(=O)n(C)c2cc(NS(=O)(=O)c3ccc(C(C)(C)C)cc3)ccc21 | 13%[9.22 µM] | ? | 6%[10 µM] | -5% | 0% | -1%
CCCCCCCCCc1nc2sc3c(c2c(=O)n1NC(=O)c1ccc([N+](=O)[O-])cc1)CC(C)(C)OC3 | 4% | -3% | 27%[10 µM] | -1% | 13µM* | -3%
O=C(NCC1CCC2(CCN(Cc3cc4ccccc4o3)CC2)O1)c1ccccc1 (centres undefined) | . | . | . | . | 4% | .
CCn1c(-c2ccc(N(C)C)cc2)nc2ccccc21 | 10µM* | ? | -97% | -7% | -2% | -1%
N#C/C(=C\c1ccc(O)cc1)c1nc2ccccc2o1 | 7%[9.22 µM] | -4% | 9%[10 µM] | -4% | ? | 1%
CCN(CC)CCN(C(=O)c1ccc2c(c1)CCCC2)c1nc2ccc(C)cc2s1 | . | -5% | . | -2% | 28µM* | .
CCC1C(=O)NCCN1Cc1ccc2c(c1)CN(Cc1ccc(F)c(OC)c1)CCO2 (centres undefined) | . | . | . | . | -1% | .
COc1ccccc1C(=O)Nc1nnc(-c2ccc3c(c2)CCCC3)o1 | 20µM* | ? | -37% | -7% | 0% | 3%
SMILES | HttQ103 aggreg | Apoferritin bind | HTT ATP protect | TSG101-PTAP inh | PINK1 expr mod | Epigenetic reg
Cc1cc(/C=C2\C=Cc3ccccc32)cc(C)c1N | . | . | . | . | 5% | .
CCCC(=O)C1=C(O)C(C(=O)OC)C(C)(C)CC1=Nc1cccc2ccccc12 (centres undefined) | 11µM* | 1% | 3%[1.9 µM] | -7% | 2% | 0%
CC(C)c1c(C(=O)NCC(C)(C)N2CCOCC2)cnn1-c1nccc(-c2cccs2)n1 | . | . | . | . | -1% | .
CCc1ccc(NC(=O)N(Cc2ccco2)C(C)c2cccs2)cc1 (centres undefined) | -24% | -20% | -12% | -3% | 2%[38.3 µM] | -1%
Cc1ccc(-n2nc3c([n+]2[O-])CCc2c-3no[n+]2[O-])cc1 | 13µM* | -9% | ? | -5% | -5% | -5%
CCn1c(Oc2ccccc2C)nc2c1c(=O)n(C)c(=O)n2C | . | -6% | . | -3% | 1% | .
O=C(NC(Nc1nc2ccc([N+](=O)[O-])cc2s1)(C(F)(F)F)C(F)(F)F)c1cccnc1 | ? | -13% | -13%[10 µM] | -5% | ? | -1%
C=CC[n+]1ccc(/C=C2\C=Cc3cc(C)ccc3N2CC)c2ccccc21 | 2.2µM* | ? | -189% | -2% | 3.2µM* | -4%
O=C(Cc1ccc([N+](=O)[O-])cc1)N/N=C/c1ccc([N+](=O)[O-])o1 | 26%[9.22 µM] | ? | -211% | -1% | 35µM* | -8%
CCSc1nsc(NC(=O)Nc2cccc(F)c2)n1 | . | -5% | . | -4% | ? | .
Cc1ccc(N/C(N)=N/c2nc(C)cc(C)n2)cc1 | -4% | 3% | . | -3% | 24% | 0%
Cc1ccc(-c2noc(-c3ccccc3NC(=O)C3CC(=O)N(c4cccc(C)c4)C3)n2)cc1 (centres undefined) | . | -7% | . | . | 1% | 16µM*
O=S(=O)(Nc1cc(Sc2ncn[nH]2)c(O)c2ccccc12)c1ccccc1 | 4.5µM* | -15% | -209% | -2% | -1% | 12%
Cn1nnc2sc3c(c2c1=O)CCCC3 | -6% | 32µM* | -15% | -4% | 10%[38.3 µM] | -1%
